A selection: hits, their analogues and other compounds. The true share with any hit is near 3%.
pPAFAH FP inh: pPAFAH enzyme inhibitors, primary screen, biochemical, fluorescence polarization, human; inhibition, % at 3.39 µM; recombinant pPAFAH, FP-rhodamine probe fluorescence polarization; 330,000 compounds, 1.5% hits; AID 463082, 2010; Platelet-activating factor acetylhydrolase (Homo sapiens), Q13093;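 active means inhibition above the mean inhibition across the screen plus 3 SD, cut at about 25% in these data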;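 further: inhibitors block binding of the rhodamine activity-based probe so polarization drops; 0% = enzyme with DMSO and 100% = wells lacking pPAFAH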
PAFAH2 FP inh: PAFAH2 enzyme inhibitors, primary screen, biochemical, fluorescence polarization, human. 340,000 compounds, 0.99% hits. recombinant PAFAH2, FP-rhodamine activity probe. inhibition, % at 3.39 µM;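 active means inhibition above the mean over all tested compounds plus 3 SD, cut at about 30% in these data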;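 further: inhibitors block probe labeling of enzyme so polarization drops; 0% = enzyme with DMSO and 100% = wells lacking PAFAH2 protein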
PAFAH1B2 inh: PAFAH1B2 enzyme inhibitors, primary screen, biochemical, fluorescence polarization, human; Platelet-activating factor acetylhydrolase IB subunit alpha2 (Homo sapiens), P68402; 340,000 compounds, 1.2% hits; inhibition, % at 3.39 µM; recombinant PAFAH1B2, FP-rhodamine activity probe;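 active means inhibition above the mean of all tested compounds plus 3 SD, cut at about 24% in these data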;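 further: 0% = enzyme with DMSO and 100% = wells lacking PAFAH1B2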
Target sequence (P68402 whole entry, looked up): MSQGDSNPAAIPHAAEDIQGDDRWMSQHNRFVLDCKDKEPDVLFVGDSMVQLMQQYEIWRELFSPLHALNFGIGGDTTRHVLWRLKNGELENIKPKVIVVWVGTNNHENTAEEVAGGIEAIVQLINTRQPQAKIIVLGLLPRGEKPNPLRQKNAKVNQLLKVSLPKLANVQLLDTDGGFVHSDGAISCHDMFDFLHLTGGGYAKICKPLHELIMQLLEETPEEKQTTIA
ATG4B inhibitor: ATG4B protease inhibitors, primary screen, biochemical, fluorescence, uHTS. Cysteine protease ATG4B (Homo sapiens), Q9Y4P1. ATG4B cleavage of LC3-PLA2, NBD-HPC fluorescence, 1 h. inhibition, % at 8.33 µM. 340,000 compounds, 0.51% hits. AID 504462, 2011; in the data active means inhibition above about 40%
DAGLB inh: DAGLB lipase inhibitors, primary screen, biochemical, fluorescence, HTS | 340,000 compounds, 0.059% hits | Diacylglycerol lipase-beta (Homo sapiens), Q8NCG7 | inhibition, % at 5.17 µM | HEK293T DAGLB membrane lysate, EnzChek fluorogenic substrate; in the data active means inhibition above about 34%;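 further: 0% = enzyme with vehicle and 100% = wells lacking enzyme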
PAFAH1B3 inh: PAFAH1B3 enzyme inhibitors, primary screen, biochemical, fluorescence polarization, human. Platelet-activating factor acetylhydrolase IB subunit alpha1 (Homo sapiens), Q15102. recombinant PAFAH1B3, FP-rhodamine probe. inhibition, % at 3.39 µM. 340,000 compounds, 0.28% hits. AID 492972, 2010;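 active means inhibition above the screen-wide average of all tested compounds plus 3 SD, cut at about 25% in these data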;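 further: 0% = enzyme with DMSO only and 100% = wells lacking PAFAH1B3 protein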
Target sequence (Q15102 whole entry, looked up): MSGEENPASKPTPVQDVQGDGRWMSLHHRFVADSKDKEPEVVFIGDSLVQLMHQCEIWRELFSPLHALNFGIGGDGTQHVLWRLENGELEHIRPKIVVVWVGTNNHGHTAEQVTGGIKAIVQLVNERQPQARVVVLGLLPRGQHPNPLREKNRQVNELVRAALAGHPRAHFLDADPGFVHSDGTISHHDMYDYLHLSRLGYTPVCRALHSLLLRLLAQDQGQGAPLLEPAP
* hit, by the source's call; / = not tested or not shown.

SMILES	pPAFAH FP inh	PAFAH2 FP inh	PAFAH1B2 inh	ATG4B inhibitor	DAGLB inh	PAFAH1B3 inh
C[C@H](CO)N1C[C@H](C)[C@@H](CN(C)S(=O)(=O)c2cccs2)OCc2cnnn2CCCC1=O	/	/	/	/	1	/
CSc1cccc(NC(=O)N2CCCC(CNS(=O)(=O)Cc3ccccc3)C2)c1 (stereo not drawn)	8	-4	5	-7	0	8
COc1ccc(S(=O)(=O)N2CCN(CCOc3ccc(Br)cc3)CC2)cc1OC	1	6	3	5	-1	12
C=C(C(=O)O)C1CCC2(C)CCCC(C)(O)C2C1 (stereo not drawn)	2	3	29*	0	0	6
CC1CCN(S(=O)(=O)c2ccc(NC(=O)c3ccncc3)cc2)CC1	-1	-3	29*	1	1	14
Cc1ccc(-c2csc(NCCn3c(C)nc4cc(C(F)(F)F)ccc43)n2)cc1	4	1	37*	1	1	5
COc1cc2cccc(OC)c(=O)c2c(O)c1OC	-7	11	3	7	-1	7
COc1ccc(-c2nc(-c3cccnc3)no2)cc1OC	5	1	-1	3	-2	3
CCOc1ccc(NS(=O)(=O)c2ccc(C(=O)NNC(=O)c3ccccc3O)cc2)cc1	26*	-1	3	3	6	1
Nc1c(C(=O)NCc2ccccc2)sc2nc(N3CCOCC3)c3c(c12)CCCC3	27*	6	4	-9	1	-9
CCN(Cc1ccccc1)c1ccc(/C=N/NC(=O)c2cccc(S(=O)(=O)N3CCOCC3)c2)cc1	28*	-7	13	-3	4	3
CN(Cc1ccccc1)C(=O)COC(=O)COc1ccc(C#N)cc1	33*	2	-3	-3	0	3
O=C(Nc1nnc(SCc2c(Cl)cccc2Cl)s1)C1CC(=O)N(c2ccc3c(c2)OCCO3)C1 (stereo not drawn)	32*	21	-1	5	1	3
CCOc1ncccc1C(=O)NCCCSc1ccccc1	4	-1	3	7	-8	1
Cc1ccc(C)c(C(=O)N(Cc2nc(-c3ccc(Cl)cc3)no2)C(C)C)c1	27*	4	-1	-3	-16	1
Cc1cccc(NS(=O)(=O)c2ccc(OCC(=O)N3CCCC3)cc2)c1	34*	7	10	3	-1	8
Cc1cc(C)c(OCC(=O)OCC(=O)NCCC2=CCCCC2)c(C)c1	33*	-1	3	10	-4	8
O=C(Cc1ccccc1)Nc1ccccc1N1CCCC1	5	7	1	13	0	3
CCN(CC)S(=O)(=O)c1cccc(NC(=O)COC(=O)c2cncc(Br)c2)c1	8	-2	0	-13	-1	4
Cc1ccc(OCCNC(=O)CCc2nc3sc4c(c3c(=O)[nH]2)CCCC4)cc1	18	0	27*	-6	4	6
COc1ccc(C(=O)NCCS(=O)(=O)N2CCCC2)cc1	3	-1	3	1	-3	3
O=C(Cc1ccccc1)NNC1CC(=O)N(c2ccc(Cl)cc2)C1=O (stereo not drawn)	0	6	5	-3	3	8
O=C(O)c1ccc(NS(=O)(=O)c2cccc(S(=O)(=O)c3ccc(Cl)c(Cl)c3)c2)cc1	11	73*	9	8	1	-2
O=C(CCN1CCN(S(=O)(=O)c2ccc(Cl)cc2)CC1)Nc1ccccc1F	0	3	23	-19	-2	-4
O=C(Oc1ccc2c(-c3ccccc3)cc(=O)oc2c1)C1CCCCC1	31*	-6	-2	5	-17	3
SMILES	pPAFAH FP inh	PAFAH2 FP inh	PAFAH1B2 inh	ATG4B inhibitor	DAGLB inh	PAFAH1B3 inh
C/C(=N/NC(=O)CNc1ccc(Cl)cc1C)c1ccc(C)cc1	4	2	1	-8	-2	-3
O=C(NCCN1CCOCC1)c1cccc(S(=O)(=O)Nc2ccc(Br)cc2)c1	34*	5	1	-26	0	-3
O=C(CN1CCN(S(=O)(=O)c2ccc(Cl)cc2)CC1)NC1CCCC1	-3	2	29*	2	-2	6
C=CCOc1c(Cl)cc(CNc2ccc(N(C)C)cc2)cc1OC	25*	11	4	10	8	7
CC(C)CN1C(=O)C(=O)N(CC(=O)N(C)CC(=O)Nc2ccc(F)cc2)C1=O	8	6	6	-6	1	-5
CC(=O)c1ccc(NC(=O)C2CCCN(S(=O)(=O)c3cccc4nonc34)C2)cc1 (stereo not drawn)	-2	-2	29*	-2	-3	7
N#CC(C#N)=Cc1ccccc1OCc1ccccc1	7	/	/	/	/	/
Cc1ccc(N2CCC(N3CCN(C)C(CCO)C3)CC2)cc1 (stereo not drawn)	6	-1	4	0	0	6
Cc1ccccc1NS(=O)(=O)c1ccc(NC(=O)c2nc3ncccn3n2)cc1	29*	4	-4	-4	-1	20
COc1ccc(S(=O)(=O)N2CCSCC2)cc1C(N)=O	0	-2	5	-4	-2	6
COc1ccc(C(=O)c2ccc(Cl)cc2)c(OC)c1OC	/	7	5	3	-5	12
COC(=O)[C@]1(C)N[C@H](c2ccc(-c3ccc(OC)cc3)cc2)[C@@H]2C(=O)N(C)C(=O)[C@@H]21	3	4	1	0	-1	-1
O=C(COC(=O)Cn1cnc2ccccc21)Nc1ccc(OC(F)F)cc1	-1	2	1	-6	-6	6
CCCCC(CC)CNS(=O)(=O)c1ccc2c(c1)CCN2C(=O)CCC(=O)O (stereo not drawn)	32*	-3	16	4	2	9
O=S(=O)(c1ccc(Cl)cc1)N1CCN2CCCC2C1 (stereo not drawn)	0	12	27*	4	1	5
C[C@H]1CN([C@@H](C)CO)C(=O)c2cc(NC(=O)C3CCCCC3)ccc2O[C@H]1CN(C)C(=O)Nc1ccc2c(c1)OCO2	3	-3	2	-2	-4	8
O=S(=O)(O)c1cc(OS(=O)(=O)c2ccccc2)cc2ccccc12	-3	3	30*	-3	4	7
O=C(N/N=C\c1c(O)ccc2ccccc12)c1ccc(O)cc1	26*	-14	21	-26	3	41*
CC(C)C(=O)Nc1ccc(S(=O)(=O)Nc2nccc(/C=C/c3ccccc3)n2)cc1	3	3	0	7	4	5
Cc1ccc(/C=N\NC(=O)C2CC(=O)N(c3ccccc3)C2)o1 (stereo not drawn)	1	/	/	-6	/	/
